Measured values taken from PubChem BioAssay (NCI).
This is part of a sample that, as a whole, favours compounds with a hit. Of some 83,000 tested, about 20% had one in any assay.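 For each line, cells grew in 96-well plates with the test compound present at a single concentration for 48 hours.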 Activity calls are given as the source filed them. Rule for the calls: active = growth percent below 10; inactive = the rest.

Columns and labels:
Test in all cases: NCI-60 one-dose screen, 48 h (100 = growth as untreated, 0 = no growth, -100 = all killed)
Settings in all cases: 10 µM unless noted
SR leukemia = system: SR leukemia
RPMI-8226 leukemia = system: RPMI-8226 leukemia
OVCAR-8 ovarian = system: OVCAR-8 ovarian
OVCAR-5 ovarian = system: OVCAR-5 ovarian
OVCAR-4 ovarian = system: OVCAR-4 ovarian
SK-OV-3 ovarian = system: SK-OV-3 ovarian
IGROV1 ovarian = system: IGROV1 ovarian
OVCAR-3 ovarian = system: OVCAR-3 ovarian
HS 578T breast = system: HS 578T breast
NCI/ADR-RES ovarian = system: NCI/ADR-RES ovarian
T-47D breast = system: T-47D breast
BT-549 breast = system: BT-549 breast
MDA-MB-435 melanoma = system: MDA-MB-435 melanoma
SW-620 colon = system: SW-620 colon
MCF7 breast = system: MCF7 breast
HCT-116 colon = system: HCT-116 colon
HCC-2998 colon = system: HCC-2998 colon
KM12 colon = system: KM12 colon

Measured: growth

CCOC(=O)c1cc2c(n1Cc1cc(OC)c(OC)c(OC)c1)-c1nc(N)sc1CCC2
active: SR leukemia 5.15% | MDA-MB-435 melanoma -38.7%
inactive: RPMI-8226 leukemia 75.9% | OVCAR-8 ovarian 55.4% | OVCAR-5 ovarian 98.3% | OVCAR-4 ovarian 65% | SK-OV-3 ovarian 29.3% | IGROV1 ovarian 50.8% | OVCAR-3 ovarian 21.1% | HS 578T breast 55.7% | NCI/ADR-RES ovarian 20.8% | T-47D breast 43.3% | BT-549 breast 51.2% | SW-620 colon 43.4% | MCF7 breast 27.6% | HCT-116 colon 34.1% | HCC-2998 colon 73.1% | KM12 colon 30.8%

N#CSCC1CC(O)(c2ccccc2)CC(c2ccc(F)cc2)O1 (centres undefined)
active: SR leukemia -29.6% | RPMI-8226 leukemia -22.4% | OVCAR-3 ovarian -79.3% | HS 578T breast -22.7% | NCI/ADR-RES ovarian -3.67% | BT-549 breast -9.66% | MDA-MB-435 melanoma 0.665% | SW-620 colon -58.8% | MCF7 breast -17% | HCT-116 colon -60.4% | KM12 colon -49.3%
inactive: OVCAR-8 ovarian 10.3% | OVCAR-5 ovarian 85.6% | OVCAR-4 ovarian 26.1% | SK-OV-3 ovarian 52.7% | IGROV1 ovarian 51.1% | T-47D breast 12.5% | HCC-2998 colon 72%

O=C(Nc1nc2cc(C(=O)N3CCN(C(c4ccccc4)c4ccccc4)CC3)ccc2o1)c1ccc(NC2CCCCC2)c([N+](=O)[O-])c1
inactive: SR leukemia 49.1% | RPMI-8226 leukemia 40.1% | OVCAR-8 ovarian 37.8% | OVCAR-5 ovarian 72.5% | OVCAR-4 ovarian 38.8% | SK-OV-3 ovarian 73.8% | IGROV1 ovarian 51.1% | OVCAR-3 ovarian 52.8% | HS 578T breast 76% | NCI/ADR-RES ovarian 35.3% | T-47D breast 44.3% | BT-549 breast 83.4% | MDA-MB-435 melanoma 64.9% | SW-620 colon 44.3% | MCF7 breast 50.2% | HCT-116 colon 40.9% | HCC-2998 colon 62.2% | KM12 colon 51.4%
